# Bioassay records: PubChem BioAssay, NMMLSC
# In the library only some 1.2% were active in any assay of this set; here they are far more common.
# DSG3 Ab inh: human desmoglein-3 autoantibody binding inhibition; AID 588358; P32926; binding (percent of control), % at 10 µM; DSG3-coupled beads, scFv-anti-DSG3-GFP binding, flow cytometry; stronger effect = lower value; 310,000 compounds, 0.48% hits;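 active = binding more than 3 SD below its plate's average and above zero; inconclusive = below that plate limit but binding exactly zero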;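 also: hits lower antibody fragment binding to DSG3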
# Target sequence (P32926 whole entry, looked up, the tested form may be a part): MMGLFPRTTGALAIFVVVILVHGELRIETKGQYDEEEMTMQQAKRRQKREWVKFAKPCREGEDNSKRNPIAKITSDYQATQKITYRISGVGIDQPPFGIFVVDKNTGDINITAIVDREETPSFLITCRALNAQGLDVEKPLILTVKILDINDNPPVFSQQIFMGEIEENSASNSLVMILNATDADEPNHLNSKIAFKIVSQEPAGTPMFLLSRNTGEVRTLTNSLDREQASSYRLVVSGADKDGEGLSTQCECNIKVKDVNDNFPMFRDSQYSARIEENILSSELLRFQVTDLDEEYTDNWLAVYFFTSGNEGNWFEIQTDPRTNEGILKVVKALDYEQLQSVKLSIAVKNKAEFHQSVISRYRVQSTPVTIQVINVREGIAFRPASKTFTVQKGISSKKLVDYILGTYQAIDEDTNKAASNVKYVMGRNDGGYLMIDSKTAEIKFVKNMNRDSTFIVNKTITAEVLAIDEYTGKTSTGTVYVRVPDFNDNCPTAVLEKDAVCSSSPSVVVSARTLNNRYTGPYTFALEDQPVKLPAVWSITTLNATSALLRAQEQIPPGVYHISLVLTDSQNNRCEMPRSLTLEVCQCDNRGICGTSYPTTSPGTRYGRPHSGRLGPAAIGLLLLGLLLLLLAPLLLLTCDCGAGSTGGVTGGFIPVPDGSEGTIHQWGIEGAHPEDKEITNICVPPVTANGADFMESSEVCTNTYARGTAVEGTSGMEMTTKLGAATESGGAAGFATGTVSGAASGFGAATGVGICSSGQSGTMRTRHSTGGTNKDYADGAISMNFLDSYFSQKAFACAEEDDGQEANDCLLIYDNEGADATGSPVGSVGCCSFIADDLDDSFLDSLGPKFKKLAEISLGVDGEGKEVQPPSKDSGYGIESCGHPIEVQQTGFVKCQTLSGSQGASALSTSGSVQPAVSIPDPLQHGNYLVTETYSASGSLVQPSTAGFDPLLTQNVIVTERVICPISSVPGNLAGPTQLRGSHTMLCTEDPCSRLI
# LAP4-GFP MLPCN: modulators of TOR pathway LAP4-GFP in S. cerevisiae. S. cerevisiae LAP4-GFP multiplex, flow cytometry GFP, 3 h; median GFP as percent of DMSO wells. GFP response vs DMSO, % at 10 µM. 320,000 compounds, 0.34% hits. AID 2023;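 active = GFP response vs DMSO above a set limit, about the screen mean plus 3 SD, cut at about 150% in these data; inconclusive = under 70 cell events counted for the yeast strain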
# RPL19A-GFP yeast: modulators of TOR pathway RPL19A-GFP in S. cerevisiae; 330,000 compounds, 0.3% hits; S. cerevisiae RPL19A-GFP strain, flow cytometry, 3 h; stronger effect = lower value; percent response vs DMSO, % at 10 µM; AID 2025;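 active = percent response vs DMSO below 50%; inconclusive = fewer than 70 events counted for the yeast strain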;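 also: median channel GFP fluorescence of the barcoded RPL19A-GFP strain; ratio of sample median GFP to plate DMSO average so 100% = DMSO; lower means less RPL19A-GFP as with rapamycin TOR inhibition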
# AGP1 TOR yeast: alters AGP1-GFP fluorescence in TOR pathway yeast screen; S. cerevisiae AGP1-GFP multiplex flow cytometry, 3 h; GFP as percent of DMSO wells; GFP response vs DMSO, % at 10 µM; 320,000 compounds, 0.02% hits;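 active = GFP response relative to DMSO above a set limit, near screen average plus 3 SD, cut at about 150% in these data; inconclusive = fewer than 70 cells counted for the yeast strain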;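 also: median GFP channel fluorescence of the gated AGP1 strain per well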
# CIT2-GFP yeast: yeast TOR pathway CIT2-GFP modulation. S. cerevisiae CIT2-GFP strain, flow cytometry, 3 h; 100 means same as DMSO wells. GFP response vs DMSO, % at 10 µM. 320,000 compounds, 0.065% hits;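 active = GFP response relative to DMSO above a set limit, near the screen mean plus 3 SD, cut at about 150% in these data; inconclusive = Fewer than 70 cells measured for a yeast strain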;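 also: ratio of well median GFP fluorescence to mean of DMSO wells on the plate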
# MEP2-GFP yeast: modulators of TOR pathway MEP2-GFP in S. cerevisiae | S. cerevisiae MEP2-GFP strain, flow cytometry GFP, 3 h; 100% = DMSO control level | GFP response vs DMSO, % at 10 µM | 330,000 compounds, 0.51% hits;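 active = GFP response versus DMSO above a set limit, roughly screen mean plus 3 SD, cut at about 180% in these data; inconclusive = fewer than 70 cells counted for a yeast strain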;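 also: median GFP fluorescence of the barcode-gated MEP2-GFP cells per well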
# Starred values were filed as active, the others as inactive; ? = inconclusive; nt = no result shown; [ ] = remark or other dose.
SMILES,DSG3 Ab inh,LAP4-GFP MLPCN,RPL19A-GFP yeast,AGP1 TOR yeast,CIT2-GFP yeast,MEP2-GFP yeast
O=C(O)CSCC(=O)N1N=C2/C(=C/c3ccccc3)CCCC2C1c1ccccc1 (configuration not stated),114.8,58.2,35.8*[may fluoresce violet],?,?,263.0*[may fluoresce violet]
CC(NC(=O)c1ccccc1)c1nc2ccccc2n1Cc1ccccc1F (configuration not stated),nt,71.4,15.7*[may fluoresce violet],?,?,292.9*[may fluoresce violet]
Cc1ccc(C(=O)COC(=O)COc2ccccc2[N+](=O)[O-])s1,110.2,103.7,98.2,98.7,97.3,101.1
O=C(Nc1ccc(F)cc1)C1CCCN(c2cnccn2)C1 (configuration not stated),100.8,151.8*,92.7,113.2,109.3,103.7
Cc1ccc(C(=O)OCC(=O)N2CC(C)OC(C)C2)cc1 (configuration not stated),102.9,104.8,94.5,96.9,95.4,100.6
O=C(O)CNC(=O)c1ccc(OC(F)F)cc1,95.4,96.9,99.7,99.8,100.3,99.8
Cc1nn(C(=O)c2ccco2)c(C)c1Sc1ccccc1,108.4,86.6,nt,46.5,108.2,176.2*
CC(=O)Oc1ccc2c(c1)C(=O)c1ccccc1CO2,92.4,103.4,99.8,94.4,92.1,91.3
COc1ccc(NC(C)=O)cc1NC(=O)CSc1nc2ncccc2[nH]1,nt,100.7,101.1,102.2,95.9,104.7
c1ccc(CN(CCN2CCOCC2)Cc2ccccc2)cc1,121.7,nt,nt,nt,nt,nt
CCN(c1ccccc1)S(=O)(=O)c1nnc(NC(=O)C(C)C)s1,108.0,59.6,21.9*[may fluoresce violet],?,?,337.8*[may fluoresce violet]
COc1ccccc1N1CCN(C(=O)C(Sc2ccccc2)c2ccccc2)CC1 (configuration not stated),113.0,93.2,39.7*[may fluoresce violet],nt,?,260.9*[may fluoresce violet]
Cc1nc(SCC(=O)N2CCc3ccccc32)n[nH]1,90.8,93.0,40.4*[may fluoresce violet],?,?,365.5*[may fluoresce violet]
Cc1ccc(C)c(OCc2cc(C(=O)NC(C)c3cnn(C)c3)no2)c1 (configuration not stated),101.9,81.8,25.4*[may fluoresce violet],?,?,124.3
O=C(CSc1cccc[n+]1[O-])c1cc2ccccc2o1,105.3,154.8*,91.3,89.6,82.6,95.5
Cc1oc2c(CN3CCCC(C)C3)c(O)ccc2c(=O)c1-c1ccccc1 (configuration not stated),96.8,99.1,50.4,56.3,93.5,252.6*
O=C(NCc1ccncc1)c1cc(-c2ccc(Cl)cc2)oc1C(F)(F)F,106.8,108.6,90.8,100.9,95.0,94.0
O=C(NC1CC1)C1CC(=O)N(c2cccc(Cl)c2)C1 (configuration not stated),nt,102.6,99.4,101.9,114.2,101.0
Cc1ccc(C(=O)O/N=C(\N)Cc2ccc([N+](=O)[O-])cc2)c(Cl)c1,nt,138.0,101.2,67.3,77.5,90.4
Cc1ccc(Cn2cnc3c(nnn3Cc3ccc(Cl)cc3)c2=O)cc1,73.2*,94.6,93.5,98.7,106.7,96.4
COc1ccc(OCC(=O)NNC(=S)NC(=O)C2CC2)cc1,103.5,102.1,110.0,99.4,92.4,107.0
CCCCNC(=O)CCc1c(C)nc2nc(-c3cc(OC)cc(OC)c3)nn2c1C,-1.6*,97.9,97.8,99.7,97.9,98.1
Cc1cccc(Cn2cnc3c(nnn3Cc3ccc(Cl)cc3)c2=O)c1,91.0,107.0,103.3,109.0,110.3,104.9
COc1cccc(CC(NC(C)=O)C(=O)NC2CCN(c3nnnn3-c3ccccc3)CC2)c1 (configuration not stated),nt,97.7,100.0,107.6,108.6,102.5
CCc1nn(CC(=O)N2CCN(CC)CC2)c(=O)c2cc3sccc3n12,113.3,100.2,100.1,106.2,110.6,112.3
CCN(CC)CCNC(=O)C1CCC(=O)N(c2ccc(OC)cc2)C1c1ccc(F)cc1 (configuration not stated),95.6,90.6,57.9,19.5,?,230.0*[may fluoresce violet]
COc1ccc2c(c1)c(N=NC(N)=S)c(O)n2CC(=O)c1ccccc1,59.4*,118.1,102.2,116.4,121.5,106.8
COC(=O)c1cccc(-n2c(CCC(=O)O)ccc2-c2cccs2)c1,97.0,156.7*,94.7,99.5,83.9,95.1
CCOC(=O)c1ccc(NC(=O)c2nc[nH]c2C(=O)N(C)CCO)cc1,98.5,nt,nt,nt,nt,nt
